Test results published in PubChem BioAssay.
The source made the active and inactive calls.

Tests used:
[1] = adipocyte viability effects, profiling panel, cell-based, 3T3-L1 adipocytes, calcein-AM fluorescence, 48 h, basal (AID 1163); conditions: 3T3-L1 adipocytes viability, higher = more signal
[2] = HepG2 cell viability effects, profiling panel, calcein-AM fluorescence, 48 h, basal (AID 1164); conditions: higher = more signal
[3] = MM1S cell viability effects, profiling panel, calcein-AM fluorescence, 48 h, basal (AID 1165); conditions: higher = more signal;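 also: viability of MM1S multiple myeloma cells under basal unstimulated conditions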
[4] = basal RPMI8226 viability, no added stimulus, profiling panel, cell-based, calcein-AM fluorescence, 48 h, PK04 Diversity Set (AID 1166); conditions: RPMI8226 myeloma viability, higher = more signal;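 also: cells grown under basal conditions without added stimulus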
[5] = basal HepG2 mitochondrial membrane potential changes, profiling panel, cell-based, JC-1 fluorescence, 24 h, 100 nL compound (AID 1167); conditions: higher = more signal
[6] = basal 3T3-L1 adipocyte mitochondrial potential changes, profiling panel, cell-based, JC-1 fluorescence, 3T3-L1 adipocytes, 24 h, 100 nL compound (AID 1168); conditions: JC-1 mitochondrial fluorescence, higher = more signal, called active from +8 up or from −8 down
[7] = basal RPMI8226 mitochondrial membrane potential changes, profiling panel, cell-based, JC-1 fluorescence, 24 h, 100 nL compound (AID 1169); conditions: RPMI8226 myeloma, JC-1 mitochondrial potential fluorescence, higher = more signal
[8] = basal MM1S mitochondrial membrane potential changes, profiling panel, cell-based, JC-1 fluorescence, 24 h, 100 nL compound (AID 1170); conditions: higher = more signal
[9] = A549 lung cancer cell viability effects, profiling panel, resazurin fluorescence, 24 h, PK04 Diversity Set (AID 1171); conditions: higher = more signal, called active from +8 up or from −8 down
[10] = HepG2 liver cancer cell viability effects, profiling panel, resazurin fluorescence, 24 h, PK04 Diversity Set (AID 1172); conditions: higher = more signal
[11] = basal S. cerevisiae growth modulation, no modifier, primary screen, OD600, strain BY4716, 24 h, basal condition (AID 1173); conditions: OD600, 24 h, higher = more signal, called active from +8 up or from −8 down
[12] = MM1S myeloma cell viability, profiling panel, resazurin fluorescence, basal, 24 h, PK04 Diversity Set (AID 1174); conditions: higher = more signal, called active from +8 up or from −8 down;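 also: MM1S multiple myeloma cell line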
[13] = biological target: Dihydroorotate dehydrogenase (quinone), mitochondrial (Plasmodium falciparum (isolate 3D7)) (UniProt Q08210); assay: PfDHODH enzyme inhibitors, primary screen, biochemical, C-terminal His tag, absorbance 600 nm (AID 1175); conditions: DCIP absorbance 600 nm, higher = more signal, called active from +8 up or from −8 down;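 also: recombinant parasite enzyme with a five histidine tag at its C terminus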
[14] = S. cerevisiae RM11-1a growth modifiers, primary screen, strain RM11-1a, OD600, basal, 24 h (AID 1177); conditions: OD600, 24 h, higher = more signal, called active from +8 up or from −8 down;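 also: cultures grown under basal conditions with no added stressor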
[15] = E. coli acrAB mutant growth effects, primary screen, E. coli filamentation inducers, strain DRC39, OD650, 24 h (AID 1178); conditions: higher = more signal, called active from +8 up or from −8 down;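 also: growth measured as culture turbidity by optical density at 650 nm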
[16] = E. coli acrAB mutant growth effects, primary screen, E. coli filamentation inducers, strain DRC39, OD650, 48 h (AID 1179);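 also: screen aims at cell division blockers that make cells filament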; conditions: E. coli DRC39 delta-acrAB growth, higher = more signal, called active from +8 up or from −8 down
[17] = RPMI8226 myeloma cell viability, profiling panel, resazurin fluorescence, basal, 24 h, PK04 Diversity Set (AID 1180); conditions: higher = more signal;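 also: RPMI8826 multiple myeloma cell line at 5000 cells per well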
[18] = biological target: E3 ubiquitin-protein ligase XIAP (Homo sapiens) (UniProt P98170); assay: XIAP binders, primary screen, biophysical, small-molecule microarray, fluorescence 635 nm (AID 1181); conditions: small-molecule microarray binding, higher = more signal;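 also: score merges 667 nm emission and signal to noise over triplicate slides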
[19] = test system: XIP peptide (Xip251-270) binding; assay: small-molecule binders of XIP peptide, primary screen, biochemical, small-molecule microarray, fluorescence 635/667 nm, 0.1 µg/mL protein (AID 1182); conditions: fluorescent protein binding, 635 nm, higher = more signal, called active from +8 up or from −8 down
XIP peptide (Xip251-270) = assay: small-molecule binders of XIP peptide, primary screen, biochemical, small-molecule microarray, fluorescence 635/667 nm, 0.5 µg/mL protein (AID 1183); conditions: small-molecule microarray binding, fluorescence 635 nm; higher = more signal

Sequence of Dihydroorotate dehydrogenase (quinone), mitochondrial (Plasmodium falciparum (isolate 3D7)) (Q08210 whole entry, looked up): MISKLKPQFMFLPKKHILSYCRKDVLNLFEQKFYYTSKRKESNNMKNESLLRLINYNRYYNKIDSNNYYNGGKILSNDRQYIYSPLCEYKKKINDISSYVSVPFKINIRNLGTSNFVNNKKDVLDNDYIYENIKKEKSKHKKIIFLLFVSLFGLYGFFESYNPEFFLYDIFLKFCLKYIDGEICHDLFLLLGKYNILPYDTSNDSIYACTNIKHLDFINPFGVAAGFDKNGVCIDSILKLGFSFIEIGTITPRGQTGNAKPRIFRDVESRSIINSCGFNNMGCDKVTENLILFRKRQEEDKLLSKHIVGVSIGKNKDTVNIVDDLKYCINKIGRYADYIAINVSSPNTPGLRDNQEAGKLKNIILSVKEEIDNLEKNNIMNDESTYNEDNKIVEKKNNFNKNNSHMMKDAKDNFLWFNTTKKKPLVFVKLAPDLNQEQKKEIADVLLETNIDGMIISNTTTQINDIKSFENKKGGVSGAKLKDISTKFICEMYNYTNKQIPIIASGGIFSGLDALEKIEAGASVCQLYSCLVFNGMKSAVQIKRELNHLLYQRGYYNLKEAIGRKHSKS
Sequence of E3 ubiquitin-protein ligase XIAP (Homo sapiens) (P98170 whole entry, looked up): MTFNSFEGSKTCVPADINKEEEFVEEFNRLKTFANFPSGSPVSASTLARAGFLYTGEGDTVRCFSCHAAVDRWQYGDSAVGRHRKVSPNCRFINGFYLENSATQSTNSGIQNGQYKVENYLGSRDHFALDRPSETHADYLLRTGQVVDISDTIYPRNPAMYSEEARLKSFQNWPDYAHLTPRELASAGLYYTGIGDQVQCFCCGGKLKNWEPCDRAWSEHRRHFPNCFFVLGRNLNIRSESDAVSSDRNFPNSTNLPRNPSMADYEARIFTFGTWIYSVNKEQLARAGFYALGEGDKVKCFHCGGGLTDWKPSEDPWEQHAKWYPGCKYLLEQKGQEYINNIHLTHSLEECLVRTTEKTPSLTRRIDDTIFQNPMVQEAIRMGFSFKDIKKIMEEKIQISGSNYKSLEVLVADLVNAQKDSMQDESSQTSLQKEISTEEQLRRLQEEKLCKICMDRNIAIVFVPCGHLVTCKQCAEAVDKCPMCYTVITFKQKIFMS

Compound	z-score [1]	z-score [2]	z-score [3]	z-score [4]	z-score [5]	z-score [6]	z-score [7]	z-score [8]	z-score [9]	z-score [10]	z-score [11]	z-score [12]	composite z-score [13]	z-score [14]	z-score [15]	z-score [16]	z-score [17]	composite z-score [18]	composite z-score [19]	composite z-score (XIP peptide (Xip251-270))
[N-]=[N+]=NCc1ccccc1C[C@@]1(C(=O)O)N=C(c2ccc(OCCCO)cc2)O[C@@H]1c1ccccc1	0.298	-0.187	-0.139	0.0527	-0.586	0.493 (inactive)	-0.497	0.394	0.946 (inactive)	0.458	-3.34 (inactive)	0.954 (inactive)	0.0567 (inactive)	-1.01 (inactive)	2.63 (inactive)	1.26 (inactive)	0.903	0.188	1.35 (inactive)	0.687
C=CCN1C(=O)[C@@]2(O[C@@H](CCO)[C@H]([Si](C)(C)c3ccc(OC)cc3)[C@H]2C)c2cc(N(C=O)c3ccccc3)ccc21	0.412	-4.73	-2.68	-4.39	-2.22	1.53 (inactive)	-1.05	-2.14	-4.7 (inactive)	-6.2	-0.425 (inactive)	-8.88 (active)	-0.459 (inactive)	-0.592 (inactive)	2.62 (inactive)	1.81 (inactive)	-6.21	-0.0203	0.527 (inactive)	0.345
COc1ccc(C(=O)Nc2cccc(CN3C(=O)[C@@]4(O[C@@H](CCO)[C@H]([Si](C)(C)c5ccc(OC)cc5)[C@H]4C)c4ccccc43)c2)cc1	-0.301	-4.74	-2.7	-4.46	-1.97	2.77 (inactive)	-0.972	-2.36	-5.62 (inactive)	-6.42	-3.58 (inactive)	-9.06 (active)	-0.873 (inactive)	2.06 (inactive)	2.75 (inactive)	1.55 (inactive)	-6.22	0.0049	0.11 (inactive)	0.115
CC(C)CCC[C@@H](C)[C@H]1CC[C@@]2(C)C3=C(CC[C@]12C)[C@@]1(C)CC[C@H](OC(=O)CCl)C(C)(C)C1CC3 (stereo not given in full)	0.155	1.17	0.405	0.895	1.58	-0.207 (inactive)	-0.493	1.07	0.96 (inactive)	1.16	-0.795 (inactive)	0.33 (inactive)	0.141 (inactive)	-0.249 (inactive)	2.93 (inactive)	1.59 (inactive)	0.444	0.106	0.133 (inactive)	0.174
CC(C)[Si](C#C[Si](C(C)C)(C(C)C)C(C)C)(O[C@H](C)c1cn([C@H](C)c2ccccc2)nn1)C(C)C	0.517	0.417	-0.908	1.5	2.71	1.94 (inactive)	-0.87	0.265	3.13 (inactive)	1.3	-0.0779 (inactive)	2.34 (inactive)	-0.32 (inactive)	-1.88 (inactive)	2.06 (inactive)	0.944 (inactive)	2.41	-0.0559	-0.608 (inactive)	0.193
O=C(O)[C@H]1C[C@H]2C(=O)N[C@@H](Cc3ccccc3)C(=O)N2[C@H]1c1ccc(O)cc1	0.691	-0.142	0.41	0.0405	1.29	-0.176 (inactive)	-0.865	-0.269	0.715 (inactive)	0.833	-0.145 (inactive)	0.635 (inactive)	-0.426 (inactive)	-0.44 (inactive)	0.431 (inactive)	0.361 (inactive)	1.04	0.117	0.3 (inactive)	0.923
C=C(CCCC)/C(=C/C[C@@H](OC(=O)c1ccncc1)c1ccc(OCCO)cc1)c1cnc2ccccc2c1	1.56	-0.375	-1.52	-0.393	2.07	-0.0617 (inactive)	-0.344	0.279	0.395 (inactive)	0.0347	-2.64 (inactive)	0.803 (inactive)	-2.2 (inactive)	0.365 (inactive)	1 (inactive)	0.734 (inactive)	1.59	-0.035	0.384 (inactive)	0.697
COCCOC(=O)N1C(=O)[C@@]2(c3cc(C#CCNC(N)=O)ccc31)[C@H](C(=O)NC[C@H](O)c1ccccc1)[C@H]1C(=O)O[C@H](c3ccccc3)[C@H](c3ccccc3)N1[C@@H]2c1ccc(O)cc1	0.539	0.315	-0.825	0.987	-0.549	0.962 (inactive)	0.161	-0.29	0.0618 (inactive)	0.141	-0.331 (inactive)	0.751 (inactive)	-0.263 (inactive)	0.436 (inactive)	-0.17 (inactive)	0.316 (inactive)	1.46	0.166	1.29 (inactive)	0.178
CC(CO)N1C(=O)[C@@H]2C3C(=O)OCCC/C=C\[C@H]3OC23C=CCN(Cc2ccccc2)C(=O)[C@@H]13 (stereo not given in full)	-0.154	0.547	2.05	-0.172	0.797	1.86 (inactive)	-0.0742	0.322	0.754 (inactive)	0.918	-0.703 (inactive)	0.462 (inactive)	-0.761 (inactive)	-0.985 (inactive)	1.6 (inactive)	1.97 (inactive)	0.526	-0.0333	-0.554 (inactive)	-0.736
O=C(N1CCCCC1)[C@@]1(Cc2ccccc2)N=C(c2ccc(OCCCO)cc2)O[C@H]1c1ccccc1	1.33	-2.47	-3.48	-3.78	-1.61	0.804 (inactive)	-0.982	-2.56	0.935 (inactive)	0.569	-0.635 (inactive)	-3.06 (inactive)	0.31 (inactive)	0.895 (inactive)	1.97 (inactive)	0.242 (inactive)	-5.21	-0.0448	0.764 (inactive)	0.66
Cc1ccc(N2C(=O)c3ccccc3[C@](C)(C(=O)NC3CC3)[C@@H]2c2ccc(CO)cc2)nc1	0.995	0.0786	0.47	0.442	0.587	-0.73 (inactive)	0.36	0.259	1.1 (inactive)	0.403	-1.76 (inactive)	1.55 (inactive)	0.0264 (inactive)	-0.224 (inactive)	0.256 (inactive)	0.143 (inactive)	1.51	0.0253	-0.485 (inactive)	-0.777
Cc1ccc(S[C@]2(C(=O)NCCN3CCOCC3)CC(=O)N(Cc3cc(C(F)(F)F)cc(C(F)(F)F)c3)[C@@H]2c2ccc(CO)cc2)cc1	0.947	-0.0671	1.15	0.603	1.18	0.784 (inactive)	-0.0854	0.685	3.33 (inactive)	1.08	-1.76 (inactive)	0.828 (inactive)	-0.911 (inactive)	-2.54 (inactive)	1.01 (inactive)	1.45 (inactive)	0.672	0.0808	-0.316 (inactive)	0.0326
C=C(COC)/C(=C/C[C@H](OC(C)=O)c1cccc(OCCO)c1)c1cc(C(=O)OC)ccc1OC	0.81	-2.15	0.0939	-1.1	0.616	1.88 (inactive)	-0.252	0.471	-1.03 (inactive)	-0.231	-17.6 (active)	0.975 (inactive)	-9.35 (active)	-21.4 (active)	1.24 (inactive)	0.802 (inactive)	0.59	0.0077	0.876 (inactive)	0.876
Cc1ccc(N2C(=O)c3ccccc3[C@](C)(C(=O)NCC(F)(F)F)[C@@H]2c2ccc(CO)cc2)nc1	1.45	0.529	-0.436	-1.45	-0.106	-0.603 (inactive)	0.54	1.04	0.451 (inactive)	0.125	-1.08 (inactive)	1.57 (inactive)	0.534 (inactive)	0.216 (inactive)	0.24 (inactive)	0.536 (inactive)	1.4	0.0506	-0.0838 (inactive)	-0.964
CC(C)(C)OC(=O)CC[C@@]12N=C(c3ccc(OCCCO)cc3)O[C@@H]1c1ccccc1CN(Cc1ccccc1)C2=O	1.52	-1.46	-3.12	-4.06	0.528	0.547 (inactive)	-1.2	-1.07	-0.624 (inactive)	-0.232	1.13 (inactive)	-3.4 (inactive)	0.714 (inactive)	3.15 (inactive)	1.21 (inactive)	0.199 (inactive)	-2.12	0.286	-0.127 (inactive)	0.687
CCN(CC)c1ccc(N2CC=CC34O[C@@H]5C=CCOC(=O)[C@@H]5[C@H]3C(=O)N(C(CO)C(C)C)[C@@H]4C2=O)cc1 (stereo not given in full)	0.471	0.121	-0.413	-0.201	0.296	0.688 (inactive)	1.08	0.728	0.461 (inactive)	0.492	0.0588 (inactive)	0.913 (inactive)	0.764 (inactive)	1.24 (inactive)	1.21 (inactive)	1.09 (inactive)	0.687	0.0139	-0.0795 (inactive)	-0.51
C=C(COC)C(=O)CC[C@H](OC(=O)c1ccccc1-c1ccccc1C(=O)O)c1ccccc1OCCO	0.819	-0.927	-1.41	0.0361	0.618	0.819 (inactive)	-0.437	0.24	0.283 (inactive)	0.365	-1.26 (inactive)	0.732 (inactive)	-1.46 (inactive)	-0.524 (inactive)	1.54 (inactive)	0.515 (inactive)	0.439	-0.111	1.43 (inactive)	0.356
